Assay results from PubChem BioAssay (EPA / NIEHS).
Calls of active or inactive are those of the source. The calls were made as follows: active = hit-call score of the fitted dose curve at least 0.9, where 1 is the maximum; inactive = score below 0.9.

Key:
Conditions in all cases: mRNA level, 48 h; actives raise or lower the signal
[1] = read-out: Glutamate-cysteine ligase regulatory (GCLM), GCLM (gene 2730); experiment: LTEA_HepaRG_GCLM: Life Technologies and Expression Analysis (LTEA) Assay for Glutamate-cysteine ligase regulatory (GCLM) using HepaRG (AID 2283500)
In short: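 GCLM expression quantified by qRT-PCR, normalized to three housekeeping genes, after 48 h chemical treatment of HepaRG cells in duplicate at 8 concentrations (top 100 uM, half-log steps, 0.5% DMSO). Changes fitted both directions against vehicle.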

[2] = read-out: Glutathione S-transferase M3 (GSTM3), GSTM3 (gene 2947); experiment: LTEA_HepaRG_GSTM3: Life Technologies and Expression Analysis (LTEA) Assay for Glutathione S-transferase M3 (GSTM3) using HepaRG (AID 2283501)
In short: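 Expression of GSTM3 is determined by qRT-PCR in human liver HepaRG cells treated 48 h with an 8-point half-log range from 100 uM in 0.5% DMSO.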

[3] = read-out: Heat shock 70 kDa protein 1 (HSPA1A), gene 3303; experiment: LTEA_HepaRG_HSPA1A: Life Technologies and Expression Analysis (LTEA) Assay for Heat shock 70 kDa protein 1 (HSPA1A) using HepaRG (AID 2283502)
In short: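 HSPA1A expression measured by qRT-PCR with ACTB/GAPDH/POLR2A normalization; curves fitted in both directions relative to DMSO vehicle. Exposure: 48 h in HepaRG cells, duplicate 8-point half-log series from 100 uM, 0.5% DMSO, serum-free induction medium.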

[4] = read-out: Hypoxia-inducible factor 1-alpha (Homo sapiens) (UniProt Q16665); experiment: LTEA_HepaRG_HIF1A: Life Technologies and Expression Analysis (LTEA) Assay for Hypoxia-inducible factor 1 (HIF1A) Trancription factor using HepaRG (AID 2283503)
In short: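 HIF1A transcript level read by qRT-PCR (ACTB, GAPDH, POLR2A normalization) after 48 h chemical exposure of HepaRG cultures. Eight half-log concentrations, top 100 uM, 0.5% DMSO vehicle, duplicates; bidirectional curve fit against DMSO baseline.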

[5] = read-out: 3-Hydroxy-3-Methylglutaryl-CoA Synthase 2 (HMGCS2), HMGCS2 (gene 3158); experiment: LTEA_HepaRG_HMGCS2: Life Technologies and Expression Analysis (LTEA) Assay for 3-Hydroxy-3-Methylglutaryl-CoA Synthase 2 (HMGCS2) using HepaRG (AID 2283504)
In short: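 This steatosis marker was read as HMGCS2 mRNA change in HepaRG cells treated 48 h with up to 100 uM chemical. Normalisation used housekeeping genes; activity in either direction was fitted relative to 0.5% DMSO vehicle.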

[6] = read-out: HGF (gene 3082); experiment: LTEA_HepaRG_HGF: Life Technologies and Expression Analysis (LTEA) Assay for Hepatocyte Growth Facto (HGF) using HepaRG (AID 2283505)
In short: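 Using HepaRG monolayers kept in 0.5% DMSO, chemicals were tested in duplicate over eight half-log concentrations from 100 uM for 48 h. Endpoint: HGF mRNA change relative to DMSO, normalized to ACTB/GAPDH/POLR2A.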

[7] = read-out: Insulin Like Growth Factor 1 (IGF1), IGF1 (gene 3479); experiment: LTEA_HepaRG_IGF1: Life Technologies and Expression Analysis (LTEA) Assay for Insulin Like Growth Factor 1 (IGF1) using HepaRG (AID 2283506)
In short: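 Expression measured by TaqMan qRT-PCR on a Fluidigm array, with three housekeeping genes for normalisation, after 48 h treatment of HepaRG cells. Top concentration 100 uM with half-log steps, 0.5% DMSO vehicle, bidirectional fit.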

[8] = read-out: Intercellular Adhesion Molecule 1 (ICAM1), ICAM1 (gene 3383); experiment: LTEA_HepaRG_ICAM1: Life Technologies and Expression Analysis (LTEA) Assay for Intercellular Adhesion Molecule 1 (ICAM1) using HepaRG (AID 2283507)
In short: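 Using the human liver line HepaRG, compounds are tested in duplicate over 48 h at concentrations up to 100 uM. Expression is determined by TaqMan qRT-PCR, normalized to endogenous controls, and analysed relative to 0.5% DMSO vehicle.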

[9] = read-out: Insulin-like growth factor-binding protein 1 (IGFBP1), IGFBP1 (gene 3484); experiment: LTEA_HepaRG_IGFBP1: Life Technologies and Expression Analysis (LTEA) Assay for Insulin-like growth factor-binding protein 1 (IGFBP1) using HepaRG (AID 2283508)
In short: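 HepaRG, 48 h, 8 conc. (max 100 uM, half-log), duplicates, 0.5% DMSO. Readout: TaqMan qRT-PCR, ACTB/GAPDH/POLR2A normalisation. Fit: bidirectional vs DMSO.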

[10] = read-out: Interleukin 6 (IL6), IL6 (gene 3569); experiment: LTEA_HepaRG_IL6: Life Technologies and Expression Analysis (LTEA) Assay for Interleukin 6 (IL6) using HepaRG (AID 2283509)
In short: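 Transcript levels, normalized to three housekeeping genes, were quantified by qRT-PCR after 48 h chemical treatment of HepaRG cells. Eight-point half-log series from 100 uM in 0.5% DMSO, duplicates. Fitted both directions against DMSO baseline.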

Measured: AC50

Hypoxia-inducible factor 1-alpha (Homo sapiens), sequence (Q16665 whole entry, looked up): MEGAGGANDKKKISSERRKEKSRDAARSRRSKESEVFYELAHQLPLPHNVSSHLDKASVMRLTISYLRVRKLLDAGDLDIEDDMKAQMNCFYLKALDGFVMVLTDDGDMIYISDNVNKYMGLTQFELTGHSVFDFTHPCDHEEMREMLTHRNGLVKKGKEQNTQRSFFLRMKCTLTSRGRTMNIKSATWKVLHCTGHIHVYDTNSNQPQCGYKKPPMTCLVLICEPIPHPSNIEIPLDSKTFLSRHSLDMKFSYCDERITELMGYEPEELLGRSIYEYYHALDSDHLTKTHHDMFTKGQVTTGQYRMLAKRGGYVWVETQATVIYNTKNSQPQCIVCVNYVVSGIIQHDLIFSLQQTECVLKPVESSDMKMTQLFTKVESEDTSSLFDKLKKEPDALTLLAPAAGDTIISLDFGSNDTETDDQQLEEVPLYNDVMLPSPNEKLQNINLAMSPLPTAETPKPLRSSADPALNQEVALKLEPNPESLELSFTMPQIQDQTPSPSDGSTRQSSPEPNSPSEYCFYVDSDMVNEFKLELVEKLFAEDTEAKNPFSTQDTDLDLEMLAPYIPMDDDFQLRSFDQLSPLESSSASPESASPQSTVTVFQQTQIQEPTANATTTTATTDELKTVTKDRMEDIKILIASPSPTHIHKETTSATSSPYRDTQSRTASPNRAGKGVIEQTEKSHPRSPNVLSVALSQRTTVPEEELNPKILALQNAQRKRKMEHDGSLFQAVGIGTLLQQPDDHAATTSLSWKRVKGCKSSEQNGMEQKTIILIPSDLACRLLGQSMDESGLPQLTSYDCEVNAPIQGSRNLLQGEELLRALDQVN

COC(=O)c1ccccc1N
inactive: all assays above

O=P(OCCCl)(OCCCl)OCCCl
active: [3] 9.92 µM
inactive: all other assays above

CCCCCOC(=O)c1ccccc1C(=O)OCCCCC
inactive: all assays above

CN(C)C(=O)Nc1ccc(Cl)cc1
inactive: all assays above

C=CCc1ccc2c(c1)OCO2
not listed: [3]
inactive: all other assays above

CCCSC(=O)N(CCC)CCC
inactive: all assays above

CC(O)CCO (centres undefined)
inactive: all assays above

O=C1CCCO1
active: [5] 50 µM
inactive: all other assays above

CCCCCCCCCCCCCN1CC(C)OC(C)C1 (centres undefined)
inactive: all assays above

CN(C)[C@@H]1C(=O)C(C(N)=O)=C(O)[C@@]2(O)C(=O)C3=C(O)c4c(O)cccc4[C@@](C)(O)[C@H]3C[C@@H]12
not listed: [4]
inactive: all other assays above

Nc1ccc(N=Nc2ccccc2)cc1
active: [2] 13.2 µM | [3] 34 µM | [5] 24.6 µM | [7] 12.8 µM | [8] 30.9 µM
inactive: all other assays above

Clc1ccc(C(c2ccc(Cl)cc2)C(Cl)(Cl)Cl)cc1
active: [3] 23.3 µM | [7] 50 µM
inactive: all other assays above

CS(=O)(=O)NC(=O)c1cc(Oc2ccc(C(F)(F)F)cc2Cl)ccc1[N+](=O)[O-]
active: [5] 7.76 µM
inactive: all other assays above

Nc1cc(Cl)cc(C(=O)O)c1Cl
inactive: all assays above

Brc1ccc(Oc2ccccc2)cc1
inactive: all assays above

CCC12COCN1COC2
inactive: all assays above

O=[N+]([O-])c1ccc(Oc2ccc(Cl)cc2Cl)cc1
active: [1] 50 µM | [7] 50 µM | [9] 50 µM
not listed: [3]
inactive: all other assays above

Nc1ccc(Cl)cc1N
inactive: [1] | [2] | [8]
active: [3] 20.6 µM | [4] 19.7 µM | [5] 34.1 µM | [6] 33.6 µM | [7] 25 µM | [9] 16.1 µM | [10] 73.4 µM

CC(C)(O)c1cnn2c(-c3ccc(F)c(-c4c(F)cccc4C#N)c3)cnc2n1
active: [5] 13.1 µM | [7] 1.35 µM
inactive: all other assays above

CCCCCCCCn1sccc1=O
active: [5] 84.8 µM | [6] 81.3 µM
inactive: all other assays above

ClCCOCCCl
inactive: all assays above

N#CC(Br)Br
inactive: all assays above

Cc1ccc([N+](=O)[O-])cc1
active: [7] 17.8 µM
inactive: all other assays above

O=C(N[C@H](c1ccccc1)[C@@H]1CN2CCC1CC2)c1c(Cl)ccc(C(F)(F)F)c1Cl
active: [3] 73.8 µM | [5] 72.8 µM | [7] 46.2 µM | [8] 66.6 µM | [9] 34.8 µM | [10] 74.8 µM
inactive: [1] | [2] | [4] | [6]

OCCOCCO
inactive: all assays above

CCCCOC(=O)c1ccccc1C(=O)OCc1ccccc1
not listed: [3]
inactive: all other assays above

Cc1cccc(N)c1N
active: [5] 50 µM | [7] 50 µM | [9] 22.9 µM
inactive: all other assays above

N#CC(Br)(Br)C(N)=O
not listed: [2]
inactive: all other assays above

Clc1ccc(Cl)c(Cl)c1
active: [5] 50 µM
not listed: [2]
inactive: all other assays above

COc1cc(C=O)cc2c1[C@H](COC(N)=O)[C@]1(OC(C)=O)ON2C[C@H]2[C@@H]1N2C(C)=O
active: [4] 3.94 µM | [5] 0.827 µM | [7] 0.5 µM | [8] 1.31 µM | [9] 4.86 µM | [10] 1.52 µM
inactive: [1] | [3] | [6]

O=Cc1ccco1
not listed: [3]
inactive: all other assays above

CCOc1cccc(C2(N3CCN(c4ccccc4)CC3)CCC(C)CC2)c1 (centres undefined)
not listed: [3]
inactive: all other assays above

CCC(C)c1ccc(O)cc1 (centres undefined)
not listed: [3]
inactive: all other assays above

Clc1ccccc1Cl
not listed: [3]
inactive: all other assays above

O=C(Nc1ccccc1)c1ccccc1I
active: [1] 50 µM | [7] 19.1 µM | [9] 34.8 µM
not listed: [2]
inactive: all other assays above

CC(C)(C)OOC(=O)c1ccccc1
not listed: [3]
inactive: all other assays above

CN(C)c1ccc(C(=O)c2ccc(N(C)C)cc2)cc1
not listed: [3]
inactive: all other assays above

c1ccc(NNc2ccccc2)cc1
not listed: [2]
inactive: all other assays above

ClC1=C(Cl)[C@]2(Cl)[C@H]3[C@H]([C@@H]4C=C[C@H]3C4)[C@@]1(Cl)C2(Cl)Cl
active: [1] 12.7 µM
not listed: [3]
inactive: all other assays above
